From PubChem BioAssay
Sa helicase inh: inhibitors of S. aureus replicative helicase, primary screen, biochemical, fluorescence unwinding readout; replicative DNA helicase (DnaC/DnaB), Staphylococcus aureus; hit rate 0.05% among 120,000; purified S. aureus helicase, fluorescence unwinding assay; inhibition, % (test concentration not listed); in the data active = inhibition above about 25%, passing the limit was not always enough
Sa growth 42C: S. aureus growth inhibition at 42 and 30 °C, primary screen, LtaS inhibitor project, RN4220, two temperatures. relative growth, % (test concentration not listed). hit rate 0.53% among 170,000. AID 720641, 2013. OD600, 20 h, 42 °C; active compounds read low;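 active = relative growth at most 50% at the other temperature and 20+ points below 30 °C, or under 10% at both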
A number is an active result; – = inactive; · = no result given. Many of the other results were omitted from the sample, so hits are more common in it than they were.

SMILES	Sa helicase inh	Sa growth 42C
O=C(NCc1nc(-c2ccccc2)no1)c1ccccc1	–	–
CC(C)(C)c1cc(C(c2ccccn2)N2CCCC2)cc(C(C)(C)C)c1O (centres undefined)	–	–
Cc1nn2c(-c3ccccc3)cc(-c3ccccc3)nc2c1-c1ccc(Cl)cc1	·	–
Cc1ccc(C)n1-c1ccc(SCC(=O)O)cc1	42	–
COc1ccc(NC(=O)CN(C)c2nc3cc(C)nn3c3ccccc23)cc1	–	–
CC1CCC(NC(=O)COc2ccc3c(c2)OCO3)CC1 (centres undefined)	–	–
NC[C@H]1O[C@H](OC2[C@@H](N)C[C@@H](N)[C@H](O[C@H]3O[C@H](CO)[C@@H](O)[C@H](N)[C@H]3O)[C@H]2O)[C@H](O)[C@@H](O)[C@@H]1O (some centres undefined)	·	–
Clc1ccc(CSc2nnc(Cc3cccs3)n2C2CC2)cc1Cl	–	–
CCCN(Cc1cccs1)C(=O)Nc1ccc(Cl)cc1	–	–
O=C(O)C1=C(CSc2nnnn2CS(=O)(=O)O)CS[C@@H]2C(NC(=O)[C@H](O)c3ccccc3)C(=O)N12 (some centres undefined)	·	-0.7
N#CCc1c2ccccc2c(CC#N)c2ccccc12	·	–
Cc1ccc(Cn2c(N)c(C#N)c3nc(C#N)c(C#N)nc32)cc1	–	–
O=C(Nc1nnc(-c2ccc3c(c2)CCCC3)o1)C1CCCCC1	–	·
CCSc1ncc(Cl)c(C(=O)N(Cc2ccccc2)Cc2ccco2)n1	·	–
CCn1c(SCC(=O)OCC(=O)Nc2cccc(C(F)(F)F)c2)nnc1-c1ccco1	–	–
CC[n+]1ccc(C)c2ccccc21	–	–
Cc1ccc(Oc2ncccc2NS(=O)(=O)c2cn(C)c(C)n2)c2c1CCC2	–	–
COC(=O)c1n[nH]n(-c2cc(Cl)cc(Cl)c2)c1=O	·	–
CC(NC(=O)Cc1ccccc1)C(c1ccccc1)N1CCOCC1 (centres undefined)	–	–
CCN(CC)c1ncc2c(=S)[nH]c(=S)[nH]c2n1	·	–
COc1ccc(-c2n[nH]c(C(F)(F)F)c2-c2cc3ccccc3o2)c(O)c1	–	3.9
CCn1c2ccccc2c2cc(C#N)ccc21	–	44
NC[C@H]1O[C@H](O[C@H]2[C@H](O)[C@@H](O[C@H]3O[C@H](CO)[C@@H](O)[C@H](N)[C@H]3O)[C@H](N)C[C@@H]2N)[C@H](N)[C@@H](O)[C@@H]1O	·	-0.2
CCOC(=O)C(C#N)c1c(F)c(F)c(Br)c(F)c1F (centres undefined)	–	-1.0
CN(C)c1ccc2sc(=S)[nH]c2c1	–	–
SMILES	Sa helicase inh	Sa growth 42C
COCCN1COc2c(cc(Cl)c3cccnc23)C1	–	0.9
C[C@@H]1CN(c2c(F)c(N)c3c(=O)c(C(=O)O)cn(C4CC4)c3c2F)C[C@H](C)N1	·	-0.1
Cc1cc(COC(=O)c2ccc3ncsc3c2)no1	–	–
CCNC(=S)Nc1ccc(NC(=S)NCC)cc1	–	–
O=C1CNC(=S)N1C1CCCCC1	–	–
COc1ccc(NC(=O)CCc2nc3ccc(C)cc3[nH]2)c(OC)c1	–	–
O=C(Nc1nc(CN2CCCCC2)cs1)c1ccc(-n2cccn2)cc1	–	–
C1CCN(CC2COC3(CCCC3)O2)CC1 (centres undefined)	–	–
Cc1c(O)ccc(-c2n[nH]c(C(F)(F)F)c2Oc2ccccc2)c1O	–	·
NC1CCN(c2c(F)cc3c(=O)c(C(=O)O)cn(C4CC4)c3c2Cl)C1 (centres undefined)	·	-0.9
Cc1ccc2c(c1)N(CCO)/C(=C/c1sc3ccccc3[n+]1C)S2	–	-1.4
CC(C)c1ccc(NC(=O)CSc2ncn[nH]2)cc1	–	–
c1ccc(-n2nnnc2-c2ccc3ccccc3n2)cc1	–	·
CC(C)NS(=O)(=O)NC(C)C	–	–
CSc1c(-c2ccc(Cl)cc2)[nH]c2ccccc12	·	21
Cc1[nH]c2ccc(C(=O)NC3CC3)cc2c1C	–	–
COc1ccc(N(Cc2ccccc2)C(=O)c2nc(SC)ncc2Cl)cc1	·	–
O=S(=O)(c1ccc(F)cc1)N1CCc2ccccc21	–	·
COc1ccccc1/C=N/OCn1nnc2ccccc2c1=O	–	·
COc1ccc(N=c2cc(-c3ccc(OC)cc3)oc3ccc(O)cc23)cc1	–	–
CS(=O)(=O)c1ccc(Cl)c(NC(=O)CN2CCc3sccc3C2c2cccs2)c1 (centres undefined)	–	–
N#Cc1ccc2c(c1)nc1c3ccc4c5c(ccc(c(=O)n21)c53)C(=O)NC4=O	–	0.9
CC(C)CNCC1OCCCCO1	–	–
O=C1/C(=C/c2cccs2)SC(=S)N1CCCC(=O)N1c2ccccc2Sc2ccccc21	–	–
CC(=O)Nc1ccccc1-c1nc2ccccc2[nH]c1=O	–	–
SMILES	Sa helicase inh	Sa growth 42C
CN1C(=O)c2ccccc2N(C)C1c1ccc(F)cc1 (centres undefined)	–	–
COc1ccc(CCNC(=O)Cc2coc3c(C)c(C)ccc23)cc1OC	–	–
O=C1NC(=S)S/C1=C\C=C\c1ccccc1	–	6.9
CC1=NN(c2nc3ccccc3s2)C(=O)C1	·	–
CCN1C=C/C(=C\c2cc[n+](CC)c3ccccc23)c2ccccc21	82	5.5
O=C1NN(c2ccccc2)C(=O)/C1=C/c1ccc(SC2CCCCC2)o1	–	–
O=C1OC(c2ccccc2)=C/C1=C/c1ccccc1	·	-0.6
COc1ccccc1NC(=O)/C(C#N)=C/c1cn(C)c2ccccc12	–	–
N#C/C(=C\c1ccco1)c1ccc(Cl)cc1	·	49
CO[C@H]1/C=C/O[C@@]2(C)Oc3c(C)c(O)c4c(O)c(c5c(nc6cc(C)ccn65)c4c3C2=O)NC(=O)/C(C)=C\C=C\[C@H](C)[C@H](O)[C@@H](C)C(O)[C@@H](C)[C@H](OC(C)=O)[C@@H]1C (some centres undefined)	·	-0.8
COc1cc(C(N)=O)cc(I)c1OC	–	–
C=C1N(C)c2ccc(NC(=O)c3ccccc3)cc2C1(C)C	–	8.3
COc1ccc(SCC(=O)O)cc1	–	–
CCCN(C(=O)Cc1c(C(=O)O)[nH]c2ccc(Cl)cc12)c1ccc(OCC)cc1	·	29
CC(NC(=O)c1cc(=O)c2ccccc2o1)C(c1ccccc1)N1CCOCC1 (centres undefined)	35	–
O=C(CCCc1c[nH]c2ccccc12)Nc1nnc(-c2ccc(Cl)cc2)o1	–	–
Cn1nc(-c2ccc(Cl)cc2)c2ccccc21	–	–
Cc1ccc(/C=C2\CCCC(CN(C)C)C2=O)cc1 (centres undefined)	·	-0.2
CCn1cc(C(=O)O)c(=O)c2cc(F)c(N3CCN(C(=S)NC)CC3)cc21	–	–
S=C(S)N1CCCC1	–	1.7
COC(=O)c1cc(=O)n(-c2cc(Cl)cc(Cl)c2)[nH]1	–	13.4
O=S1(=O)NC(c2cccc(Br)c2)Nc2ccccc21 (centres undefined)	–	–
